{
  "source": "PubChem BioAssay (NCI)",
  "note": "About 83,000 compounds went through this panel and 20% of them were active in at least one assay; those are over-represented in the sample as a whole.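 In brief: 96-well plates, 48 h treatment, single concentration, percent growth endpoint.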 The source made the active and inactive calls. How the source made its calls: active means growth percent below 10; inactive means the rest.",
  "data": [
    {"tested_on": "HL-60(TB) leukemia", "assay": "NCI-60 one-dose screen, 48 h (100 = growth as untreated, 0 = no growth, -100 = all killed)", "conditions": "10 µM unless noted", "values": [
      {"smiles": "COc1ccc(-c2cnnc3c(-c4cccc(C(F)(F)F)c4)cnn23)cc1", "growth": "60.2% (inactive)"},
      {"smiles": "COc1ccc(C(C)=O)c(OC)c1", "growth": "115% (inactive)"},
      {"smiles": "COc1ccc(/C=C/C(=O)/C=C/c2cc3ccc(Cl)cc3[nH]c2=O)cc1", "growth": "71% (inactive)"},
      {"smiles": "COc1cc(/C=C/C(=O)/C=C(/C=C/c2ccc(OC(C)=O)c(OC)c2)OB(F)F)ccc1OC(C)=O", "growth": "4.04% (active)"},
      {"smiles": "CSCC[C@@H]1C(=O)N(C)[C@H](C(C)(C)C)N1C(=O)c1ccccc1", "growth": "110% (inactive)"},
      {"smiles": "CCN(CC)CCOc1nc2ccccc2c2c1-c1ccc(OC)cc1C2=O", "growth": "9.1% (active)"},
      {"smiles": "O=C1C=C[C@H](O)[C@@]2(CO)O[C@@H]12", "growth": "-24.4% (active)"},
      {"smiles": "CC1(C)C2CCC(O)(C(=O)O)C1C2", "note": "(stereo not given)", "growth": "107% (inactive)"},
      {"smiles": "Cc1nccc2c3ccc(OCc4cn(Cc5ccc(Br)cc5)nn4)cc3n(CCCc3ccccc3)c12", "growth": "89% (inactive)"},
      {"smiles": "CCOC(=O)c1cc2c(n1C)-c1nc(NC(C)=O)sc1CCC2", "growth": "102% (inactive)"},
      {"smiles": "O=S(=O)(Nc1cc(Sc2cccc3cccnc23)c(O)c2ccccc12)c1ccc(F)cc1", "growth": "-21.9% (active)"},
      {"smiles": "CCCCCCCCC(C)C(=O)N1CCCC1C(=O)N1C(CC(=O)CC)CC(C)CC1C(=O)NC(C)C(=O)NC(C)(C)C(=O)NC(C)(C)C(=O)NC(C(=O)NC(C)C(=O)NC(C)(C)C(=O)NC(C)(C)C(=O)NC(C)CN(C)CCO)C(C)CC", "note": "(stereo not given)", "growth": "-51.8% (active)"},
      {"smiles": "OCCNc1nc(NCCO)nc(Nc2ccc(C3=NN(c4cc(Cl)cc(Cl)c4)C(c4ccc(C(F)(F)F)cc4)C3)cc2)n1", "note": "(stereo not given)", "growth": "16.7% (inactive)"},
      {"smiles": "CCOc1ccc2nc(SCc3nc4n(n3)S(=O)(=O)c3ccccc3N4C)sc2c1", "growth": "12.9% (inactive)"},
      {"smiles": "CCCCCCCCCCCCCCCCCC(=O)Nc1ccc(O)cc1", "growth": "5.77% (active)"},
      {"smiles": "CSc1cc(SC)ncn1", "growth": "101% (inactive)"},
      {"smiles": "Cc1ccc(Oc2nc3ccccc3cc2-c2nnc(Cn3c(COc4ccccc4)nc4ccccc43)o2)cc1", "growth": "-18.2% (active)"},
      {"smiles": "CCC(N)(C(=O)O)c1ccc(F)cc1", "note": "(stereo not given)", "growth": "87.1% (inactive)"},
      {"smiles": "FC(F)(F)c1cc(-c2nnc3n2N=C(Cl)CS3)cc(C(F)(F)F)c1", "growth": "93.2% (inactive)"},
      {"smiles": "CCOC(=O)c1c(C)nc2ccccc2c1/C=C/c1ccc(F)cc1", "growth": "85.7% (inactive)"},
      {"smiles": "C#CCOC(=O)Nc1ccccc1", "growth": "99.7% (inactive)"},
      {"smiles": "Cc1ccc(C(NC(=O)c2ccccc2)c2ccc3cccnc3c2O)cc1", "note": "(stereo not given)", "growth": "-21% (active)"},
      {"smiles": "O=C1c2cccc(NCCN=Cc3cc([N+](=O)[O-])ccc3O)c2C(=O)c2c(NCCN=Cc3cc([N+](=O)[O-])ccc3O)cccc21", "growth": "70.8% (inactive)"},
      {"smiles": "COc1cc(/C=C/C(=O)c2nc3cc(F)ccc3nc2C)cc(OC)c1OC", "growth": "-45.6% (active)"},
      {"smiles": "Cc1ccc2nc(-c3ccc(N(C)C)c(Br)c3)cn2c1", "growth": "36.8% (inactive)"},
      {"smiles": "OC(c1cc(-c2ccccc2)nc2ccc(Cl)cc12)C1CCCCN1", "note": "(stereo not given)", "growth": "49.7% (inactive)"},
      {"smiles": "Cn1cc(-c2nn3cc(-c4cccs4)nc3s2)c2cc(F)ccc21", "growth": "3.45% (active)"},
      {"smiles": "COC(=O)/C=C1/SC(=Nc2cccc(Cl)c2)N(CCc2c[nH]c3ccc(O)cc23)C1=O", "growth": "-11.4% (active)"},
      {"smiles": "O=C1c2ccccc2-c2nnc(-c3ccc(Br)cc3)cc21", "growth": "0.71% (active)"},
      {"smiles": "O=C1Nc2c(ccc(Cl)c2Cl)/C1=C/c1ccc([N+](=O)[O-])cc1", "growth": "74.1% (inactive)"},
      {"smiles": "CC(C)(C)NC/C(=C\\c1ccccc1)C(=O)c1ccccc1", "growth": "1.97% (active)"},
      {"smiles": "COc1ccc(Cn2cc3c(c2-c2ccc(OC)cc2)CCc2cnoc2-3)cc1", "growth": "-6.74% (active)"},
      {"smiles": "C=CC1CN2CCC1CC2C(O)c1ccnc2ccc(OC)cc12", "note": "(stereo not given)", "growth": "103% (inactive)"},
      {"smiles": "CC(=O)c1ccc(C)c(N)c1", "growth": "94.8% (inactive)"},
      {"smiles": "COc1cccc(-c2nc3sccn3c2-c2cccc(S(C)(=O)=O)c2)c1", "growth": "98.3% (inactive)"},
      {"smiles": "CC(=O)OCCO", "growth": "105% (inactive)"},
      {"smiles": "COc1cc2c(c(OC)c1OC)C(=O)/C(=C/c1cc(C)c(O)c(C)c1)S2", "growth": "13.6% (inactive)"},
      {"smiles": "CCCCN1c2nc3ccccc3cc2Sc2cc3ccccc3nc21", "growth": "101% (inactive)"},
      {"smiles": "NC(CC(=O)O)C(=O)OCc1ccccc1", "note": "(stereo not given)", "growth": "101% (inactive)"},
      {"smiles": "CCCCCCC12CCC(=O)N1CCc1cncn12", "note": "(stereo not given)", "growth": "85.4% (inactive)"}
    ]}
  ]
}
